Assay outcomes from PubChem.
HPGD block = HPGD (human) dehydrogenase inhibition; AID 894; Potency, µM, actives largely listed as inhibitors; P15428; actives 4.3% (n = 150,000); purified HPGD, NADH fluorescence kinetic, PGE2 substrate; active means well fitted inhibition curve with a large enough effect, not every such curve was filed as active; inconclusive means small, poorly fitted or top-dose-only effect, or another doubt; inactive means no such curve, though single readings can be large or run the other way
Target sequence (P15428 whole entry, looked up): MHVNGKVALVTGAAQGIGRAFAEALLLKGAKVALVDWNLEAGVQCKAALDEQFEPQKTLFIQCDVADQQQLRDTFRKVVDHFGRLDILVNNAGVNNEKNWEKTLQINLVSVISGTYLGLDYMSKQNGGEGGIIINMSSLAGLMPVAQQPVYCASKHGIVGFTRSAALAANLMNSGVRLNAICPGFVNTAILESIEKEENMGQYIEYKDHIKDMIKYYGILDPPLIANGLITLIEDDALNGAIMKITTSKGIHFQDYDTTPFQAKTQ
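NADH formation kinetics: reaction with 30 uM PGE2 and 1 mM NAD+ (final), 20 nM enzyme, Tris-HCl pH 8 with Tween 20, after 15 min compound preincubation at room temperature. Fluorescence change, last versus first of five reads.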
GLA spleen mod = inhibits or activates alpha-galactosidase in human spleen homogenate; human spleen homogenate, 4MU-alpha-Gal fluorescence, 40 min; P06280; actives 0.008% (n = 240,000); AID 2107; Potency, µM (top dose mostly 80 µM), actives largely listed as inhibitors
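qHTS titration in buffer at pH 5.0. Alpha-galactosidase activity in spleen homogenate was measured via 4-methylumbelliferone release from 1 mM fluorogenic substrate after 40 min at 37C and a pH 10 stop. AC50 came from Hill fits of control-normalized data.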
GLA inh pH 4.5 = blocks human alpha-galactosidase A at pH 4.5 | P06280 | purified enzyme, 4-MU-alpha-Gal fluorescence, pH 4.5 | activity change, negative = inhibition, % at 105 µM | 230,000 tested, under 10 active | AID 1467
Target sequence (P06280 whole entry, looked up): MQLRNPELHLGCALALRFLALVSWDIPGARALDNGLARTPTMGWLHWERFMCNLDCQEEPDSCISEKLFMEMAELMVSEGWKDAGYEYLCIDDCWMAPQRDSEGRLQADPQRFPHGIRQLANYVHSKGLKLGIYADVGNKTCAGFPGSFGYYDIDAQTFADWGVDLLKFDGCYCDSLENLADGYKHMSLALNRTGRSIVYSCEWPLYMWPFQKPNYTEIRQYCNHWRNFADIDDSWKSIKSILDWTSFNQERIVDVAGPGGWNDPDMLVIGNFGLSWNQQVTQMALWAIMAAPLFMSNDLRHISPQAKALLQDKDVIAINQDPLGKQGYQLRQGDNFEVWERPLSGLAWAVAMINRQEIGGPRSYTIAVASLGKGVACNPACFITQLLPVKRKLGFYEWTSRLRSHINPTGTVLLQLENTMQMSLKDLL
12-hLO inh = blocks human 12-lipoxygenase activity | Potency, µM (series often up to 57.1 µM), most hits filed as inhibitors | purified 12-hLO, xylenol orange hydroperoxide absorbance | P18054 | actives 0.12% (n = 150,000); further: nearly all actives have a fitted effect of over 55% in size
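Hydroperoxide formation by human 12-lipoxygenase from 40 uM arachidonic acid was followed colorimetrically via ferric-xylenol orange complex, using the 573/405 nm absorbance ratio. Enzyme concentration was 150 nM, with 30 min reaction at room temperature.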
ALDH1A1 block = inhibitors of human aldehyde dehydrogenase 1A1. actives 7.3% (n = 220,000). Potency, µM (series often up to 75.3 µM), most hits filed as inhibitors. Purified ALDH1A1, NADH fluorescence, propionaldehyde substrate. P00352; active means well fitted inhibition curve with a large enough effect, not every such curve was filed as active; inconclusive means small, poorly fitted or top-dose-only effect, or another doubt; inactive means no such curve, though single readings can be large or run the other way
PNC inhibitor = blocks assembly of the perinucleolar compartment; PC3M PTB-GFP, PNC prevalence imaging, 16 h; active compounds read low; activity change (PNC), negative = inhibition, % at 10 µM; actives 3.1% (n = 140,000); AID 2417;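 active means readout at or below -70, meaning at least 70% loss of cells showing the perinucleolar compartment, a nuclear body marking cancer cells; inconclusive means readout between -30 and a set limit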
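Read-out is percentage of cells bearing a perinucleolar compartment, from automated 20x imaging of fixed, Hoechst-stained PC3M PTB-GFP cells. Cells were seeded 4 h, then exposed 16 h to compound (23 nl of library stock) in duplicate plates.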
Of the large screens only hits and unclear results are named; the others gave an inactive call. Only some compounds are listed: those with a hit (about 10% of all), similar ones and a draw of the others. Unless noted, the call rests on the fitted dose curve; in most records, active means well fitted curve in the direction sought with a large enough effect; inconclusive means small, poorly fitted or top-dose-only effect, or another doubt; inactive means no such curve, though single readings can be large; an effect the other way counts as inactive or inconclusive.

c1ccc(-c2cc(N3CCOCC3)nc(-c3ccccc3)n2)cc1	PNC inhibitor -82.6
CCCCCCN(C(=O)CCCCCN1C(=O)NC(c2ccccc2)C(C(=O)OCc2ccccc2)=C1C)C(C(=O)NCCCC)c1ccc(OCC(=O)OC)c(C(=O)OC)c1 (stereo not drawn)	none (no result: HPGD block, 12-hLO inh, ALDH1A1 block, PNC inhibitor)
COC(=O)N/N=C/c1ccc(-c2cc(Cl)cc(Cl)c2)o1	none
COc1ccc(OCC(=O)N2c3ccc(C)cc3C3CN(C)CCC32)cc1 (stereo not drawn)	none (no result: HPGD block, 12-hLO inh, PNC inhibitor)
Cc1cc(C)c2c(-n3cccc3)c(C(=O)O)sc2n1	ALDH1A1 block 22µM
Cc1csc(C(=O)O)c1NC(=O)c1cccc([N+](=O)[O-])c1	ALDH1A1 block 14µM (no result: HPGD block, 12-hLO inh, PNC inhibitor)
O=C1C2ON(c3ccccc3)C(c3ccncc3)C2C(=O)N1c1ccc(Br)cc1 (stereo not drawn)	ALDH1A1 block inconclusive (no result: HPGD block)
c1ccc(-c2nc(CSc3n[nH]c(-c4cccs4)n3)cs2)cc1	HPGD block 3.98µM, ALDH1A1 block inconclusive, PNC inhibitor inconclusive
C/C(N)=C(/C#N)C(=O)COC(=O)c1cc(S(=O)(=O)N2CCCCC2)ccc1C	PNC inhibitor inconclusive
CCC[C@H]1C[C@H](C(=O)N[C@H]([C@@H]2O[C@H](SC)[C@@H](O)[C@H](O)[C@@H]2O)[C@H](C)O)N(C)C1	none (no result: PNC inhibitor)
Cc1noc(C)c1-c1nc(NCc2ccccc2)c2ccccc2n1	ALDH1A1 block inconclusive (no result: HPGD block, GLA inh pH 4.5, 12-hLO inh, PNC inhibitor)
c1ccc(OCCSc2nnnn2-c2ccccc2)cc1	ALDH1A1 block 22µM
CN(C)c1ccc(NC(=O)CSc2nc(N)c(C(=O)Nc3ccc(N(C)C)cc3)s2)cc1	ALDH1A1 block 25µM
Cc1c(C(=O)N(C)Cc2ccccc2)oc2ccc(S(=O)(=O)N3CCCC3)cc12	ALDH1A1 block 22.4µM
CN1Cc2c(N3CCOCC3)nc(SCc3ccccc3)c(C#N)c2CC1(C)C	ALDH1A1 block inconclusive (no result: HPGD block)
O=C(Cc1ccc([N+](=O)[O-])cc1)N/N=C/c1ccc([N+](=O)[O-])o1	ALDH1A1 block inconclusive (no result: HPGD block, 12-hLO inh, PNC inhibitor)
O=C(NCCCN1CCOCC1)c1sc2cc(Cl)ccc2c1Cl	none (no result: HPGD block, 12-hLO inh, PNC inhibitor)
O=C(COc1cccnc1[N+](=O)[O-])Nc1ccc(S(=O)(=O)N2CCOCC2)cc1	none (no result: HPGD block, 12-hLO inh, PNC inhibitor)
Cc1nc(NCCc2ccccc2)c(C#N)c(C)c1[N+](=O)[O-]	none
COc1ccc(CC(=O)NCc2csc(-c3cccs3)n2)cc1OC	none (no result: HPGD block, 12-hLO inh, ALDH1A1 block, PNC inhibitor)
COc1ccccc1/C=C\C=N\n1c(-c2ccc(Cl)cc2Cl)n[nH]c1=S	HPGD block 4µM, 12-hLO inh inconclusive
Cc1ccc(Nc2ccc(C(=O)NC3CCCCC3)cn2)cc1	none (no result: HPGD block, 12-hLO inh, ALDH1A1 block, PNC inhibitor)
NNC(=O)c1ccc(COc2cccc3ccccc23)cc1	ALDH1A1 block 7.94µM
CC1/C=C/C=C/C=C/C=C/C=C/C=C/C=C/C(OC2OC(C)C(O)C(N)C2O)CC2O[C@@](O)(CC(O)CC(O)C(O)CCC(O)CC(O)CC(=O)OC(C)[C@H](C)C1O)CC(O)C2C(=O)O (stereo partly drawn)	HPGD block inconclusive, ALDH1A1 block inconclusive (no result: PNC inhibitor)
CCn1c(CSc2ncccn2)nnc1SCC(=O)N1CCc2ccccc21	ALDH1A1 block 20µM, PNC inhibitor inconclusive
CCC(=O)N(CCC(Cc1ccccc1)c1ccc2c(c1)OCO2)Cc1ccccc1F (stereo not drawn)	ALDH1A1 block inconclusive
Cc1c(C(=O)OCC2CCCO2)[nH]c2c1C(=O)CC(c1ccco1)C2 (stereo not drawn)	HPGD block inconclusive, ALDH1A1 block 7.1µM
Cc1ccc(-c2cc(C(=O)O)c3cc(Br)ccc3n2)o1	HPGD block inconclusive, GLA spleen mod inconclusive, ALDH1A1 block inconclusive
C=C1C2CC[C@@]3(C)C(c4ccoc4)OC(=O)C[C@@]13OC1CC(=O)C(C)(C)C(CC(=O)OC)[C@]12C (stereo partly drawn)	none (no result: PNC inhibitor)
O=C1CCCC2=C1C(c1ccc(Br)cc1)c1c([nH]c(=S)[nH]c1=O)N2 (stereo not drawn)	HPGD block 7.1µM, 12-hLO inh inconclusive, ALDH1A1 block inconclusive
Cc1ccc(-n2cc3c(=O)n(C)c(=O)n(C)c3c2)cc1C	ALDH1A1 block 14µM
COc1ccc(C2C(C#N)=C(N)OC3=C2C(=O)CC(C)(C)C3)cc1Cn1nc(C)c([N+](=O)[O-])c1C (stereo not drawn)	none
O=C(NCc1ccccn1)C1(C(F)(F)F)CC(CCCO)CCCO1 (stereo not drawn)	none (no result: HPGD block, GLA inh pH 4.5, 12-hLO inh, ALDH1A1 block, PNC inhibitor)
Oc1cc2c(cc1O)[C@H]1c3ccc(O)c(O)c3OC[C@@]1(O)C2	HPGD block 13µM (no result: PNC inhibitor)
Cc1noc(C)c1C(=O)N1CCC2(CCN(Cc3nccs3)CC2)CC1	none (no result: GLA inh pH 4.5, PNC inhibitor)
O=C(Nc1cc(C(F)(F)F)ccc1N1CCOCC1)c1ccco1	none
CCOC(=O)CSc1nc2cc(C(=O)NCC3CCCO3)ccc2c(=O)n1Cc1ccco1 (stereo not drawn)	ALDH1A1 block inconclusive, PNC inhibitor -88
CC(C)(C)S(=O)(=O)/C(C#N)=C/c1sccc1C1OCCO1	ALDH1A1 block 7.9µM (no result: HPGD block, 12-hLO inh, PNC inhibitor)
CCCN(CCC)C(=O)CC(c1ccc(F)cc1)c1ccco1 (stereo not drawn)	ALDH1A1 block inconclusive
COc1ccc(C(=O)CN2CCN(S(=O)(=O)c3cccc([N+](=O)[O-])c3)CC2)cc1	ALDH1A1 block 10µM
O=C1CCC/C1=c1\s/c(=C\c2cccnc2)c(=O)n1-c1ccccc1	ALDH1A1 block 6.31µM
COc1ccc(C2C(C(=O)O)CCC(=O)N2c2ccc(C)cc2)cc1OC (stereo not drawn)	none (no result: HPGD block, 12-hLO inh, ALDH1A1 block, PNC inhibitor)
N#Cc1nc(-c2ccco2)oc1N1CCN(c2cccc(Cl)c2)CC1	HPGD block inconclusive, ALDH1A1 block inconclusive, PNC inhibitor -82.1
CC1CC(C)(C)Nc2ccc(N=O)cc21 (stereo not drawn)	ALDH1A1 block 10µM (no result: HPGD block, 12-hLO inh, PNC inhibitor)
CC(=O)Nc1ccc(-n2nnnc2SCC(=O)Nc2cccc(NC(=O)c3ccco3)c2)cc1	none (no result: HPGD block, 12-hLO inh, ALDH1A1 block, PNC inhibitor)
CCOC(=O)c1ccc(NC(=O)N2CCN(c3cccc(OC)c3)CC2)cc1	ALDH1A1 block inconclusive (no result: HPGD block, 12-hLO inh, PNC inhibitor)
CCOC(=O)c1ccc(NC(=O)CSCc2ccco2)cc1	ALDH1A1 block 2.2µM
Nc1ccc(Nc2ccccc2)c(Cl)c1	ALDH1A1 block 14.1µM
CN(c1cccc(NC(=O)COc2ccccc2)c1)S(C)(=O)=O	PNC inhibitor -111
COc1ccc(C2Nc3ccccc3C(=O)N2c2ccc(C)cc2)cc1Cn1cc([N+](=O)[O-])cn1 (stereo not drawn)	GLA inh pH 4.5 inconclusive, ALDH1A1 block 28.2µM
O=[N+]([O-])c1cnc(Sc2ccncn2)s1	ALDH1A1 block 3.2µM (no result: HPGD block, 12-hLO inh, PNC inhibitor)
CC(C(=O)Nc1cc([N+](=O)[O-])ccc1Cl)N1CCN(c2ccc(O)cc2)CC1 (stereo not drawn)	ALDH1A1 block 7.1µM, PNC inhibitor -85
Cc1cc(C)c(N(C(=O)CN2C(=O)c3ccccc3S2(=O)=O)C(C(=O)NCC2CCCO2)c2ccc(F)cc2)c(C)c1 (stereo not drawn)	none
COc1ccc(CCNc2nc(=S)[nH]c3cc(OC)c(OC)cc23)cc1OC	none (no result: HPGD block, 12-hLO inh, PNC inhibitor)
CCCCCCCc1c(O)nc(SCC(=O)O)[nH]c1=O	none (no result: HPGD block, 12-hLO inh, ALDH1A1 block, PNC inhibitor)
c1ncc(CC2CCNCC2)[nH]1	none (no result: PNC inhibitor)
O=C(NCc1csc(-c2ccccc2)n1)c1cc(F)cc2c1OCOC2	none (no result: HPGD block, 12-hLO inh, PNC inhibitor)
CCCC(=O)Nc1ccc2nc(SCC(=O)N3CCCC3)sc2c1	none (no result: HPGD block, 12-hLO inh, PNC inhibitor)
